From PubChem BioAssay
This is a sample that favours compounds with a hit; in the whole collection about 13% have one here.
HCV inh: HCV inhibition; AID 651820; Huh7.5.1 HCVcc-Cre infection, luciferase reporter, 44 h; 340,000 compounds, 3.4% hits; Potency, µM (highest dose often 41.8 µM), for the others: at the highest dose activity change, negative = inhibition, most hits filed as inhibitors; active = well fitted inhibition curve with a large enough effect; inconclusive = small, poorly fitted or top-dose-only effect, or another doubt; inactive = no such curve, though single readings can be large or run the other way; note: potency is the fitted concentration of half-maximal effect; % is set by controls: 0 for no effect and ±100 for the full control effect
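Antiviral activity was scored by luciferase reporter output from cells infected with HCVcc-Cre (~0.5 moi) in presence of compound, 44 h infection period, cells seeded 1,000/well 4 h prior.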
FMDV antiviral: antivirals against foot and mouth disease virus; 410,000 compounds, 1.2% hits; AID 1159524; Potency, µM (titrated, usually from 57.9 µM), for inactives: at the top dose activity change, negative = inhibition, actives largely listed as inhibitors; FMDV antiviral cell-based qHTS; calls by dose curve; tested in HEK293T cells; note: read-out not given here; potency is the fitted concentration of half-maximal effect; % is set by controls: 0 for no effect and ±100 for the full control effect; nearly all actives have a fitted effect of over 45% in size
Lassa entry inh: blocks Lassa virus binding to or entry into cells; Lassa virus pseudotype entry inhibition, cell reporter; Potency, µM (series often up to 37.9 µM), for inactives: at the highest dose activity change, negative = inhibition, actives largely listed as inhibitors; 300,000 compounds, 1.2% hits; AID 540256; calls by dose curve; tested in HEK293 cells; note: potency is the fitted concentration of half-maximal effect; % is set by controls: 0 for no effect and ±100 for the full control effect; nearly all actives have a fitted effect of over 50% in size
Cycloheximide cs: counter-screen for Shiga toxin inhibitors: cycloheximide protein synthesis inhibition. 300,000 compounds, 12% hits. max response, %. cell reporter, cycloheximide protein synthesis inhibition counterscreen; in the data active = max response mostly above about 13%, no sharp cut-off; inactive = mostly below about 14%; note: read at 38.3 µM for the half of the compounds with a filed dose; 0% is about no effect
Shiga toxin inh: Shiga toxin inhibition; Vero cells, Shiga toxin protein synthesis inhibition reporter; inhibition, % at 38.7 µM; 290,000 compounds, 9.2% hits; in the data active = inhibition mostly above about 28%, no sharp cut-off; inactive = mostly below about 43%; note: 0% is about no effect
Marburg entry inh: inhibitors of Marburg virus binding or cell entry | Potency, µM (series often up to 37.8 µM), for inactives: at the top dose activity change, negative = inhibition, actives largely listed as inhibitors | AID 540276 | Marburg virus pseudotyped entry inhibition, cell reporter | 300,000 compounds, 1.8% hits; calls by dose curve; tested in HEK293 cells; note: potency is the fitted concentration of half-maximal effect; % is set by controls: 0 for no effect and ±100 for the full control effect
The depositor's hits bear a star; ? = inconclusive; . = not tested or not shown; + = active, no number; [ ] = another dose, or the depositor's remark.

SMILES	HCV inh	FMDV antiviral	Lassa entry inh	Cycloheximide cs	Shiga toxin inh	Marburg entry inh
COc1cccc(-n2c(=O)c3cc(OC)c(OC)cc3n(CC(=O)Nc3ccccc3)c2=O)c1	.	10.7%	11.1%[46.1 µM]	.	.	7.2%[46.1 µM]
Cc1ccc(NC(=O)Cc2nc(CSc3nnc(-c4ccc5c(c4)OCO5)o3)cs2)cc1	?	2.3%	-1.1%	16.0	98.0*	2.7%
Cc1onc(-c2ccccc2)c1C(=O)OCC(=O)Nc1ccc(OC(F)(F)F)cc1	11.2µM*	?	.	.	.	.
CC1CCCCN1CCCNC(=O)c1ccc(NC(=O)C2=CSCCO2)cc1 (stereo not drawn)	5.0%	?	.	1.2	2.7	.
CC1Cc2cc(S(=O)(=O)N3CCC(C(=O)N(C)Cc4ccco4)CC3)ccc2N1C(=O)C1CCC1 (stereo not drawn)	4.8%	-22.6%	.	-2.3	-2.9	.
O=C(Nc1nnc(SCc2c(Cl)cccc2Cl)s1)C1CC(=O)N(c2ccc3c(c2)OCCO3)C1 (stereo not drawn)	-25.7%	?	3.8%[46.1 µM]	6.7	16.9	-2.3%[46.1 µM]
CC1CCCCC12NC(=O)N(CC(=O)NC1CCCc3ccccc31)C2=O (stereo not drawn)	5.4%	-1.6%	9.5%	-1.2	-4.4	6.4%
COc1ccc(-c2cn3ccccc3n2)cc1[N+](=O)[O-]	-28.9%	38.7%	?	66.6*	96.4*	?
CCOc1ccc(CC(=O)Nc2sc(Cc3ccccc3)cc2C(N)=O)cc1OCC	17.9%	5.9%	3.5%	4.6	-6.8	?
CCOc1ccc2nc(Cl)c(C3CC(c4ccco4)=NN3S(=O)(=O)c3ccccc3)cc2c1 (stereo not drawn)	?	-7.0%	2.1%	-2.3	+	?
S=C1NC2(CCCC2)Nc2ccccc21	4.1%	-1.9%	-4.0%	38.3*	102.8*	10.4%
CCSc1nc(NCCN(C)C)c2c3c(sc2n1)COC(C)(CC)C3 (stereo not drawn)	-21.8%	-12.5%	-28.2%	29.7*	-10.5	?
Cc1ccc(C(=O)COC(=O)c2ccc(-c3cnc4ccccc4n3)cc2)cc1C	-26.7%	-17.1%	4.1%	14.5*	-4.7	27.7%
CC(C)c1ccc(NC(=O)CCc2ccccc2)cc1	?	50.0%	?	55.8*	135.5*	-21.6%
NC(=O)c1ccsc1NC(=O)COC(=O)Cc1ccc(F)cc1	.	0.0%	.	.	.	.
CN(C)C(=O)N1CCN(c2nc(-c3ccccc3)cs2)CC1	-12.2%	18.5%	.	34.6*	52.1*	.
CC(O)C(=O)N/N=C/c1ccccc1C(=O)O (stereo not drawn)	3.1%	12.8%	3.8%	10.1	10.8	21.7%[46.1 µM]
CCOC(=O)[C@]12Cc3c(cc(OC)c(OC)c3OC)[C@H]1N(CCC(=O)OC)C(=O)c1cc(OC)ccc12	.	28.2µM*	.	.	.	.
CC(C)CCOc1ccc(C2(C)NC(=O)N(CN3CCOCC3)C2=O)cc1 (stereo not drawn)	-7.5%	-18.0%	-5.6%	7.9	38.8	7.8%
CCCCCCCCCCCCCCCC(=O)NCC(COP(=O)([O-])OCC[N+](C)(C)C)OCC (stereo not drawn)	.	.	-11.0%	.	.	6.51µM*
CCOc1ccc(N(CC(=O)NCc2ccccc2OC)S(C)(=O)=O)cc1	1.8%	65.7%	?	42.6*	91.7*	28.2%
CC(C)(C)c1ccc(C(=O)NC(=S)NNC(=O)c2cccs2)cc1	?	-8.9%	?	14.0	23.1	?
CC1CCN(C(=O)c2cc(-c3ccco3)on2)CC1	-12.1%	14.5%	?	27.4*	66.3*	?
Cc1cccnc1NC(=O)/C=C/c1ccc2c(c1)OCO2	33.9%	-9.5%	-3.7%	50.4*	85.0*	-7.8%
CN1CCN(c2ccc(-c3cccc4nccn34)cn2)CC1	.	10.9%	.	.	.	.
SMILES	HCV inh	FMDV antiviral	Lassa entry inh	Cycloheximide cs	Shiga toxin inh	Marburg entry inh
COc1ccc(SCCN2CCN(CCc3ccccc3)CCC2=O)cc1	.	.	.	14.7	-0.5	.
c1ccc(-c2cnc(C3CCCCC3)o2)cc1	8.2%	18.9%	9.3%[46.1 µM]	.	.	?
O=C(NCCSc1ccccn1)c1ccc(Cl)cc1	2.1%	-27.6%	?	11.6	63.0*	9.4%[46.1 µM]
Clc1ccc(-c2csc(N3CCN(c4ccccc4)CC3)n2)cc1	8.2%	?	2.7%	-4.4	7.2	1.7%
Cc1cc(C)nc(NC(=O)/C=C/c2ccc3c(c2)OCO3)c1	?	5.3%	?	52.0*	66.2*	?
O=C(Nc1nnc(C2=COCCO2)o1)c1cccc(F)c1	-3.1%	10.8%	0.7%[46.1 µM]	11.4*	28.3	28.2%[46.1 µM]
Cc1nc2nc(-c3cccs3)cn2nc1C	7.8%	1.0%	10.3µM*	30.9*	54.1	?
CCOc1ccc(N2C(=O)NC(=O)/C(=C\c3ccc(N4CCOCC4)cc3C)C2=O)cc1	22.9%	-8.9%	13.0%[46.1 µM]	4.9	5.8	15.4%[46.1 µM]
O=C(CSc1ccc(Cl)cc1)NC(=O)NCc1ccco1	-17.7%	-15.0%	?	-0.8	19.4	-18.2%[46.1 µM]
CN1C(=O)N(C)c2ccc(Br)c3cccc1c23	14.1µM*	-11.8%	.	6.1	-2.2	.
